Experimental findings from ChEMBL document CHEMBL1157539, “Thousands of chemical starting points for antimalarial lead identification” (Nature, 2010) are described below.

Common to all, as to assay type: functional
Assay [1] deals with Plasmodium falciparum. Kind of assay: GSK_TCMDC: Inhibition of Plasmodium falciparum 3D7 in whole red blood cells, using parasite LDH activity as an index of growth. Test compounds present at 2uM.
The test system of assay [2] is Plasmodium falciparum. Kind of assay: GSK_TCMDC: Inhibition of Plasmodium falciparum Dd2 in whole red blood cells, using parasite LDH activity as an index of growth. Test compounds present at 2uM.
In a further assay the test system is HepG2. The assay can be described thus: GSK_TCMDC: Percent inhibition of human HepG2 cell line. Test compounds present at 10uM.

A word on the Inhibition: it is how much of the control response was suppressed. Higher therefore signals strong suppression.

On to `CC(C)C[C@H](Nc1ccnc(NCC2CCCCC2)n1)C(=O)NCCc1ccccc1.O=C(O)C(F)(F)F`, for which the Inhibition came out at 88% in the assay with Plasmodium falciparum [1], 66% in the assay on Plasmodium falciparum [2] and 10% in the assay with HepG2.
The corresponding values for `CS(=O)(=O)NCCCNCc1ccc(-c2cccc(-c3nc4cc(F)ccc4[nH]3)c2)cc1.O=C(O)C(F)(F)F` are 98%, 1% and 15%.
For `Cc1ccc2nc3ccccc3c(NCCN3CCN(C)CC3)c2c1.Cl` the same measures were 100%, 6% and 19%.
The corresponding values for `O=C1C(c2ccccc2)=C(Nc2cccc(OC(F)(F)C(F)F)c2)c2ccccc21` are 96%, 96% and 0%.
With `N#Cc1ccc(N2CCN(Cc3ccc(-c4ccc(-c5nc6cc(C(F)(F)F)ccc6[nH]5)cc4)cc3)CC2)nc1.O=C(O)C(F)(F)F`, the Inhibition stood at 100% with Plasmodium falciparum [1], 90% in the assay on Plasmodium falciparum [2] and 19% in the assay on HepG2.
As to `O=C(Nc1cc2cc(-c3ccc(CN4CCCCC4)cc3)ccc2n2cnnc12)NC1CCCC1`, the Inhibition in the assay on Plasmodium falciparum [1] is 100%; with Plasmodium falciparum [2], 98%; with HepG2 it was 78%.
The corresponding values for `O=C(Nc1ccc(OC2CCN(Cc3ccc(F)cc3)C2)cc1)c1cccs1.O=C(O)C(F)(F)F` (stereo not drawn) are 94%, 92% and 2%.
The corresponding values for `O=C(/C=C/c1ccc(Cl)c(Cl)c1)N1CCC(CNCc2cccc3cc[nH]c23)CC1` are 85%, 14% and 1%.
For `N#Cc1ccc(-c2ccc(C(=O)NCCCCN3CCC(c4cn(CCO)c5ccccc45)CC3)cc2)cc1` the same measures were 93%, 43% and 23%.
In the case of `COc1cc2c(cc1OC)CN(CCc1ccc(NC(=O)c3cc4cc(OC(F)(F)F)ccc4[nH]3)cc1)CC2`, the Inhibition amounted to 99% in the assay on Plasmodium falciparum [1], 20% in the assay on Plasmodium falciparum [2] and 36% in the assay on HepG2.
Consider `OC(CNc1ccnc(Nc2cccc(CCN3CCOCC3)c2)n1)c1ccccc1` (stereo not drawn), for which the figures for the Inhibition with Plasmodium falciparum [1], with Plasmodium falciparum [2] and in the assay with HepG2 were 100%, 14% and 34%, respectively.
For the compound `C[C@@H]([C@@H](CCCc1ccc(Cl)cc1)C(=O)N[C@H](C(=O)Nc1cccnc1)C(C)(C)C)N(O)C=O`, the Inhibition in the assay with Plasmodium falciparum [1] is 100%; in the assay on Plasmodium falciparum [2], 99%; in the assay with HepG2, 7%.
The corresponding values for `Cc1cc(Nc2nc(NCc3cccnc3)nc3ccccc23)n[nH]1` are 100%, 33% and 11%.
The corresponding values for `Cl.N#Cc1ccc(C2CCN(CC[C@H](N)Cc3ccc(Cl)s3)CC2)cc1` are 92%, 30% and 31%.
The corresponding values for `CC1Cc2ccccc2N1CC(=O)Nc1cc(C(F)(F)F)ccc1-n1cncn1` (stereo not drawn) are 97%, 97% and 17%.
Regarding `Cc1cc(=NN=Cc2ccccc2F)c2cccc(C)c2[nH]1`, the results for the Inhibition with Plasmodium falciparum [1], in the assay on Plasmodium falciparum [2] and in the assay on HepG2 were 100%, 14% and 7%, respectively.
The corresponding values for `O=C(Cn1c(CCc2cccc(F)c2F)cc(=O)c2cccnc21)N(CCCn1ccnc1)Cc1ccc(-c2ccc(C(F)(F)F)cc2)cc1` are 96%, 47% and 38%.
The corresponding values for `[O-][s+]1c(Cl)c(-c2ccc(Cl)cc2)c2ccc(Cl)cc21` (stereo not drawn) are 91%, 99% and 33%.
The corresponding values for `Cc1cc(NCCc2ccc(O)cc2)nc(NCC(c2ccccc2)c2ccccc2)n1` are 100%, 77% and 22%.
Take `CCc1ccc(NC(=O)c2ccc(CN3CCCN(Cc4cccc(Cl)c4)CC3)cc2)cc1.O=C(O)C(F)(F)F`: the Inhibition is reported as 84% with Plasmodium falciparum [1], 2% in the assay on Plasmodium falciparum [2] and 50% in the assay on HepG2.
For `Cc1cccn2c(=O)c3cc(C(=O)NC(C)c4ccccc4)c(=N)n(CCN4CCOCC4)c3nc12` (stereo not drawn) the same measures were 100%, 5% and 6%.
For `COc1cc2nc(NCCc3ccccc3)nc(N(C)Cc3ccccc3)c2cc1OC` the same measures were 96%, 58% and 31%.
With `O=C(O)C(F)(F)F.O=S(=O)(NCCN1CCCC1)c1cccc(-c2cccc(CNCc3ccc(F)cc3)c2)c1`, the Inhibition in the assay with Plasmodium falciparum [1] came to 99%; with Plasmodium falciparum [2], 73%; in the assay with HepG2, 41%.
For `O=C(NC1CC1)c1ccc(Cn2c(SCc3cccc(Cl)c3)nc3ccccc3c2=O)cc1` the same measures were 90%, 70% and 2%.
For `O=C(Nc1ccc(CCN2CCC(c3nc(COCC(F)(F)F)c(-c4ccccc4)o3)CC2)cc1)c1ccc(F)cc1` the same measures were 86%, 3% and 9%.
In the case of `O=C(O)C(F)(F)F.c1cnc2ccc(NCc3ccc(-c4ccc(CNC5CCCC5)cc4)cc3)cc2c1`, the Inhibition in the assay on Plasmodium falciparum [1] amounted to 97%; in the assay on Plasmodium falciparum [2] it was 21%; in the assay on HepG2, 27%.
The corresponding values for `CS(=O)(=O)O.NC1=NC(CCc2ccccc2)N(c2ccccc2)C(N)=N1` (stereo not drawn) are 94%, 15% and 1%.
For `CN1CCCc2ccc(NC(=O)c3cc(-c4ccc(Cl)cc4)cs3)cc2C1.O=C(O)C(F)(F)F` the same measures were 94%, 40% and 35%.
For `Nc1nc(N)c2c(ccn2Cc2cc3c(cc2Cl)OCO3)n1`, the figures for the Inhibition with Plasmodium falciparum [1], in the assay on Plasmodium falciparum [2] and in the assay with HepG2 were 98%, 11% and 67%, respectively.
For `O=C1CC(C(=O)O)CC(=O)N1`, the Inhibition is recorded as 94% with Plasmodium falciparum [1], 88% in the assay with Plasmodium falciparum [2] and 0% in the assay on HepG2.
On to `CCOc1ccc2c(=NN=Cc3ccccc3F)cc(C)[nH]c2c1`, for which the Inhibition worked out at 100% in the assay with Plasmodium falciparum [1], 77% with Plasmodium falciparum [2] and 0% with HepG2.
